Results: publication PMC4336329 (PLoS ONE, 2015)
Screen size: about 310,000 compounds; about 14,000 (4.5%) showed an effect of 50% or more. Effects have a minus sign here. The list comes from a sample in which strong results are over-represented; it also holds similar structures and randomly drawn compounds.

Each compound was assayed against human ether-à-go-go-related gene (hERG) potassium channel (human, UniProt Q12809) (assay: primary screen, population patch clamp on CHO cells stably expressing hERG; higher = less effect of the substance).
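Also: peak tail current of the secondary pulse compared with the same well before compound.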

human ether-à-go-go-related gene (hERG) potassium channel, sequence (Q12809 whole entry, looked up): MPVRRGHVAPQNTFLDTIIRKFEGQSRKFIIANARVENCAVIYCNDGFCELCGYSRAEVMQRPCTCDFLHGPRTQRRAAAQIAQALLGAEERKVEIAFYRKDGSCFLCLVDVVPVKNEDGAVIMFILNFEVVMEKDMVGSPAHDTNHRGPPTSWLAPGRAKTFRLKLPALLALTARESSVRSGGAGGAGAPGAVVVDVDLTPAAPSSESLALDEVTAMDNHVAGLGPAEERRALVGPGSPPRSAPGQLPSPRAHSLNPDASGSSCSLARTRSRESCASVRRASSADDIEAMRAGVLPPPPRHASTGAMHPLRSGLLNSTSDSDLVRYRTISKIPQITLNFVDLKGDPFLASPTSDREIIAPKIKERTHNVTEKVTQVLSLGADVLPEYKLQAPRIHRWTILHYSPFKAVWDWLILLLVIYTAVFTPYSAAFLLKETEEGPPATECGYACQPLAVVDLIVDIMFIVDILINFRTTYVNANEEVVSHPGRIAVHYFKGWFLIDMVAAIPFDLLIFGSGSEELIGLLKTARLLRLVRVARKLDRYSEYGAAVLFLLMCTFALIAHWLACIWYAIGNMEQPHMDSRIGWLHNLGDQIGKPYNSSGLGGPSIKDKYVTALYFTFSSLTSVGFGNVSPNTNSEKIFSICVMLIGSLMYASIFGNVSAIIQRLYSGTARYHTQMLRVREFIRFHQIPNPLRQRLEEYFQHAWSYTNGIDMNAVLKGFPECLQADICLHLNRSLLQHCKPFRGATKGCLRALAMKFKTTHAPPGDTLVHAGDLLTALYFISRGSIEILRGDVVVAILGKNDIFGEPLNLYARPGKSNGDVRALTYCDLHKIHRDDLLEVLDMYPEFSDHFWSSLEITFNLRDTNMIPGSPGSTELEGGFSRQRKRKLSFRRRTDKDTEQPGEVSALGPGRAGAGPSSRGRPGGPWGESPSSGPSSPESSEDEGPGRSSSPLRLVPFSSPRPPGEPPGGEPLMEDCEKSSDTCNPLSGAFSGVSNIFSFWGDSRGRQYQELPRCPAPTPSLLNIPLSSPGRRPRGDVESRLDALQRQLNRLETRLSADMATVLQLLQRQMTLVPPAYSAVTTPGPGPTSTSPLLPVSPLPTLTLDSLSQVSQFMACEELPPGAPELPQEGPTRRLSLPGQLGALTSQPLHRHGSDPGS

SMILES	hERG current change (%, negative = inhibition) at 10uM
Cc1ccc2sc(N(CCN(C)C)C(=O)c3ccc(S(=O)(=O)N4CC(C)OC(C)C4)cc3)nc2c1C.Cl (stereo not shown)	1.87%
CCOC(=O)c1c(NC(=O)CSc2nnc(-c3ccncc3)n2Cc2ccco2)sc(C)c1C	-19.3%
CCOC(=O)N1CCN(Cc2nc3cc(NC(=O)CC(C)C)ccc3n2CC)CC1	-8.18%
Cc1ccc(Nc2ncnc3c2nnn3Cc2ccccc2)cc1	8.07%
Cc1cc(CNC(=O)Cn2cc([N+](=O)[O-])cn2)c2ccccc2n1	-11.5%
Cc1ccc(NC(=O)C(C)Sc2nnc(C3CC3)n2C2CC2)cc1S(=O)(=O)N1CCOCC1 (stereo not shown)	-51%
Nc1nc(N2CCCCC2)nc(N2CCCCC2)n1	-78.2%
COc1ccccc1CN(C(=O)c1ccco1)C(C(=O)NC1CCCC1)c1ccncc1 (stereo not shown)	-8.04%
CCCC(=O)N1CCN(c2ccc(NC(=O)c3cc4ccccc4o3)cc2)CC1	-13.4%
CC(=O)Nc1ccc2nc(CN3CCN(CC(C)C)C(CCO)C3)ccc2c1 (stereo not shown)	17%
CCCC(=O)Nc1ccc2c(c1)nc(CN1CCN(C(=O)OCC)CC1)n2CC	9.54%
Cl.NC(=NCCc1ccccc1)c1cccc([N+](=O)[O-])c1	-57.7%
CC(=O)Nc1ccc(S(=O)(=O)N(C)CC(=O)OCC(=O)N2CCCCC2)cc1	-1.43%
O=C(CCCNS(=O)(=O)c1cccs1)N1CCN(c2ccc(F)cc2)CC1	-43.2%
Cc1cccc(-c2nnc(SCC(=O)Nc3cc(C)on3)n2C)c1	1.68%
Br.N=c1n(CC(=O)c2ccc([N+](=O)[O-])cc2)c2ccccc2n1Cc1ccccc1	-70.1%
CCOC(=O)C1CCN(S(=O)(=O)c2cc(C(=O)OC)n(C)c2)CC1	-8.49%
CC1CC(C)CN(c2oc(-c3ccco3)nc2C#N)C1 (stereo not shown)	0.193%
Cn1cc(C(c2ccccc2OCC(=O)O)c2cn(C)c3ccccc23)c2ccccc21	3.58%
COCCN(C(=O)CCC(=O)Nc1ccccn1)C(C(=O)NC(C)C)c1ccc(Cl)cc1 (stereo not shown)	-5.58%
Cl.NC(N)=NC(N)=Nc1cccc(Cl)c1	-2.14%
CN(CC(=O)Nc1ccccc1Br)C(=O)CNC(=O)c1ccc(Oc2ccccc2)cc1	-17.8%

SMILES	hERG current change (%, negative = inhibition) at 10uM
COc1ccc(CCN(C)C(=O)Cc2ccc(-c3ccccc3)cc2)cc1OC	-0.187%
C/C(=N\NC(=O)c1nnn(-c2nonc2N)c1-c1ccc2c(c1)OCO2)c1cccs1	5.22%
CCOC(=O)c1sc(=S)n(C)c1NC(=O)c1ccc(C(C)(C)C)cc1	11.8%
CCOc1ccccc1N=Cc1c(O)c2ccccc2oc1=O	15.4%
Cc1ccc(N2C(=O)CC(Cc3cccc(C)c3)C2=O)cc1 (stereo not shown)	9.39%
COc1ccc(N2CCN(CC(O)COC(c3ccc(F)cc3)c3ccc(F)cc3)CC2)cc1.O=C(O)C(=O)O (stereo not shown)	-81.6%
CCc1nc2cc([N+](=O)[O-])c([N+](=O)[O-])cc2[nH]1	-14.5%
Cc1ccc(C)c(Nc2cc(C)nc(-c3ccccc3O)n2)c1	15%
CCn1cc(C(=O)N2CCN(c3cccc(Cl)c3)CC2)c2cc(OC)c(OC)cc2c1=O	-64.8%
CCNc1nc(NC(C)CC)nc(ON=C(C)C)n1 (stereo not shown)	-2.23%
O=C(c1cnn(C(=O)c2cccc(S(=O)(=O)N3CCOCC3)c2)c1)c1cc(Cl)cc(Cl)c1O	-44.5%
CCCCNC(=O)c1cn(C)c2ccc(S(=O)(=O)N3CCCC3)cc2c1=O	12.6%
CCCn1c(N)c(C(=O)COC(=O)CNC(=O)c2ccc(C)c(C)c2)c(=O)n(C)c1=O	-78.1%
CC(=O)OCC(OC(C)=O)C(OC(C)=O)C(OC(C)=O)C(=O)Nc1ccccc1 (stereo not shown)	16.6%
CN(C)CCN(C(=O)c1ccc2c(c1)CCCC2)c1nc2cc3c(cc2s1)OCCO3.Cl	5.76%
CCOC(=O)C1CCN(C(=O)Nc2ccc3c(c2)nc(C)n3C)CC1	0.694%
NC(=O)Cn1c(=O)n(CCc2ccccc2)c(=O)c2c3c(sc21)CCCC3	-15%
CCC(C)N1C(=S)SC(C)(C)C1N(O)C(=O)NC1CCCCC1 (stereo not shown)	9.19%
CCc1ccc(NC(=O)CN(c2cc(C)cc(C)c2)S(=O)(=O)c2c(C)[nH]c(=O)[nH]c2=O)cc1	-33.7%
COc1ccc(NC(=O)COc2cccc(-n3cnnn3)c2)cc1Cl	24%
Cc1cccc(NC(=O)CN(C)S(=O)(=O)c2ccc(-c3ccc(=O)[nH]n3)s2)c1C	-19.9%
CC(CC1CC(C)(C)OC1=O)C(=O)Nc1ccc([N+](=O)[O-])cc1 (stereo not shown)	-51.4%

SMILES	hERG current change (%, negative = inhibition) at 10uM
COc1ccc(S(=O)(=O)N2CCOCC2)c(Cl)c1Cl	-18.3%
Cl.O=c1cc(-c2ccccc2)[nH]n1-c1nc2ccccc2[nH]1	7.02%
CCn1c(COc2cc(C)ccc2C(C)C)nnc1SCC(=O)Nc1nccs1	5.52%
CCOc1ccc(N(CC(=O)NCCSCc2ccc(C)cc2)S(C)(=O)=O)cc1	10.1%
CCC(C)N=Cc1c(Nc2ccccc2)nc2c(C)cccn2c1=O (stereo not shown)	17.6%
CCCn1cc(CN2CCC(C(=O)Nc3cccc(-c4cscn4)c3)CC2)c(C)n1	-45.3%
CCOC(=O)C1CCCN(S(=O)(=O)c2ccc3c(c2)NC(=O)CO3)C1 (stereo not shown)	-1.47%
C=CCOc1ccc(CN(C)CC(O)COc2ccc(CCC(C)=O)cc2)cc1 (stereo not shown)	-63.6%
O=C(CSc1nnc(SCc2ccccc2)s1)N/N=C/c1ccc(Cl)cc1Cl	-5.88%
COc1ccc(CCn2c(=S)[nH]c3cc(C(=O)NCc4ccco4)ccc3c2=O)cc1OC	-1.08%
O=c1[nH][nH]cc1C=Nc1ccc(Oc2ccccc2)cc1	11.6%
CCOc1ccccc1C(=O)NC(C(=O)NCc1ccc(F)cc1)C(C)C (stereo not shown)	-14.7%
O=C(NC1CC2CCCC(C1)N2C(=O)NCc1ccccc1)C1CC1 (stereo not shown)	4.22%
CCCC[N+]12CCC(CC1)C(Cc1ccccc1)C2.[Br-] (stereo not shown)	21.9%
Cc1nc2nc[nH]n2c(=O)c1NS(C)(=O)=O	4.48%
COc1ccc(CN2CCN(CCCc3ccccc3)C(CCO)C2)c(O)c1 (stereo not shown)	-83.1%
CCOC(=O)C1CCCN(S(=O)(=O)c2ccc3c(c2)CC(C)N3C(=O)C2CC2)C1 (stereo not shown)	9.65%
CN(C)S(=O)(=O)c1ccc(C(=O)NCC2(N3CCCCC3)CCCCC2)cc1	-1.46%
CCn1cc(CN2CCCC(C(=O)c3cccc(OC)c3)C2)c(C)n1 (stereo not shown)	-21.3%
CCCSc1nnc(-c2cccc(S(=O)(=O)N(C)C)c2)n1-c1cc(OC)ccc1OC	-68.2%
Cc1ccc(C(c2nnnn2Cc2ccccc2)N2CCN(Cc3ccccc3)CC2)cc1 (stereo not shown)	-79%
Cc1ccc(OC(C)C(=O)Nc2cc(C)on2)cc1 (stereo not shown)	2.53%

SMILES	hERG current change (%, negative = inhibition) at 10uM
O=C(O)c1ccc(NCc2cccnc2)c([N+](=O)[O-])c1	30%
O=C(C1CCC1)N1CCN(S(=O)(=O)c2ccc(Br)cc2Cl)CC1	-21.8%
Cc1ccccc1C(=O)N1N=C(c2cccc(NS(C)(=O)=O)c2)CC1c1cccs1 (stereo not shown)	-6.36%
C=C(C)COc1ccc(-c2[nH]ncc2Oc2ccc(OC)cc2)c(O)c1	-14.9%
COC(=O)[C@H](CCSC)NC(=O)Nc1ccc(OC)c(Cl)c1	-6.64%
Cc1ccc(N2CCN(CCCCN3C(=O)C4CCCN4C3=O)CC2)cc1.Cl (stereo not shown)	-23.9%
COc1ccccc1NC(=O)COC(=O)CC(C)(C)CC1=NS(=O)(=O)c2ccccc2N1	-69.9%
O=C(Cc1cn(Cc2cccc(Cl)c2)c2ccccc12)N1CCCC1	-50%
CN(C)/C=C/C(=O)c1ccc2noc(-c3ccc(F)cc3)c2c1	-9.41%
CCOC(=O)N1CCN(c2ncnc3scc(-c4ccccc4)c23)CC1	-32.6%
Cc1ccc(OCC(=O)Nc2ccc3c(c2)nc(CCN2CCN(C)CC2)n3C)cc1	-55.6%
Cc1ccc(NC(=O)CN(C)Cc2ccc(Cl)cc2)cc1	-8.48%
CCN(CC(=O)NCc1ccc(Cl)cc1)C(=O)Cc1ccc(OC)cc1	-75.7%
CCN(CC)CCCNc1nc(-n2nc(C)cc2C)nc2sc3c(c12)CC(C)(C)OC3	-23%
Cc1ccc(C)c(NC(=O)COC(=O)Cn2c(C)csc2=O)c1	6.84%
COc1ccc(C(=O)COC(=O)CN2C(=O)C3C4CCC(C4)C3C2=O)cc1 (stereo not shown)	-17.9%
N#Cc1cc([N+](=O)[O-])ccc1NCCc1ccccn1	-18.4%
C=CCn1c(SCC(=O)N2CCc3ccccc3C2)nc2sc(CC)cc2c1=O	-34.5%
Cc1cccc(NC(=O)c2nc[nH]c2C(=O)N2CCC(C)CC2)c1	1.29%
